Screening data as filed in PubChem.
Rows were chosen to be rich in hits. Some 19% of all compounds tested hit in one or more screens of this group.
TDP1 cell CPT: growth inhibition of DT40 Tdp1-/-;hTDP1 cells with camptothecin (screen for TDP1 inhibitors) | Potency, µM (titrated, usually from 46.2 µM), without a hit: at the highest dose activity change, negative = growth inhibition, usual class: inhibitors | 420,000 compounds, 12% hits | chicken DT40 Tdp1-/-;hTDP1 cells + 20 nM CPT, ATP luminescence, 48 h | AID 686979; further: nearly all actives have a fitted effect of over 55% in size
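Cell growth measured by CellTiter-Glo luminescence after a minimum 48 h, 37 C compound exposure with 20 nM CPT in Tdp1-knockout DT40 cells stably expressing hTDP1, seeded 400/well; qHTS titration format.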
HT1080 IDH1KD tx: toxicity to HT-1080 IDH1 knockdown cells (counter line); HT-1080 IDH1 knockdown viability, ATP luminescence, 48 h; Potency, µM (highest dose often 46.1 µM), inactives show at the top dose activity, negative = toxicity, hits mostly cytotoxic; 360,000 compounds, 2% hits; AID 686971;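 further: 0% = DMSO wells and -100% = cell-free medium wells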
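IDH1KD HT-1080 cells, 750/well, RPMI + 5% FBS; compound pinned after 2 h settling; 48 h, 37 °C; CellTiter-Glo luminescence; % activity normalised to DMSO and no-cell wells; curves fitted, classed by r2 and efficacy.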
KB-3-1 cytotox: kills parental KB-3-1 adenocarcinoma cells | KB-3-1 viability, CellTiter-Glo ATP luminescence, 72 h | Potency, µM (doses to about 46.1 µM), actives largely listed as cytotoxic | 400,000 compounds, 1.4% hits | AID 1347075; further: nearly all actives have a fitted effect of over 60% in size
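Cells are dispensed, compounds pinned in, plates held at 37 °C for 72 h, then CellTiter-Glo is added and luminescence read after 10 minutes. Cell line: parental KB-3-1 in phenol-red-free DMEM, 10% FBS.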
HT1080-NT tox: kills 2HG-producing HT-1080-NT fibrosarcoma cells | HT-1080-NT fibrosarcoma viability, CellTiter-Glo ATP luminescence, 48 h | Potency, µM (doses to about 46.1 µM), inactives show top-dose activity, negative = less viability, hits mostly cytotoxic | 360,000 compounds, 1.6% hits | AID 686970;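 further: NT is the 2HG producing partner of a matched IDH1 knockdown line; 0% = DMSO-treated cells and -100% = media-only wells without cells; nearly all actives have a fitted effect of over 55% in size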
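Toxicity toward the 2HG-producing NT line was scored as %Activity, normalised to DMSO and no-cell wells, from CellTiter-Glo luminescence after 48 hours' treatment.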
TDP1 cell noCPT: qHTS for Inhibitors of human tyrosyl-DNA phosphodiesterase 1 (TDP1): qHTS in cells in absence of CPT; DT40 Tdp1-/- hTDP1 cells, no CPT, ATP luminescence, 48 h; Potency, µM (top dose mostly 46.2 µM), inactives show top-dose activity change, negative = growth inhibition, usual class: inhibitors; 420,000 compounds, 15% hits; AID 686978, 2013; further: nearly all actives have a fitted effect of over 55% in size
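Cells were dispensed at 400 per well, compounds added by pin tool, plates incubated ≥48 hr at 37 °C, then CellTiter-Glo added for 30 min at room temperature before luminescence reading. Line: DT40 Tdp1-/- complemented with hTDP1; camptothecin omitted.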
KB-V1 MDR tox: kills drug-selected multidrug resistant KB-V1 cells; KB-V1 MDR cells viability, CellTiter-Glo, 72 h; AID 1347076; Potency, µM (highest dose often 46.1 µM), actives largely listed as cytotoxic; 400,000 compounds, 3.4% hits; further: nearly all actives have a fitted effect of over 60% in size
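KB-V1, DMEM (no phenol red) + 10% FBS; cpd pin-transferred, titration series; 72 h, 37 degrees C; CellTiter-Glo, luminescence. Data normalized, curve-fit.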
Starred values were filed as active, the others as inactive; i = inactive; ? = inconclusive; . = no result shown; [ ] = dose if it differs, or a comment. The call rests on the fitted dose curve; in most records, active means well fitted curve in the direction sought with a large enough effect; inconclusive means small, poorly fitted or top-dose-only effect, or another doubt; inactive means no such curve, though single readings can be large; an effect the other way counts as inactive or inconclusive. Unless noted, on the % scale 0 is the no-effect control and ±100 the full control effect; potency means the concentration at half of the fitted maximal effect.

SMILES	TDP1 cell CPT	HT1080 IDH1KD tx	KB-3-1 cytotox	HT1080-NT tox	TDP1 cell noCPT	KB-V1 MDR tox
COc1ccccc1-c1noc(-c2ccc(NCC3CCCO3)c([N+](=O)[O-])c2)n1 (stereo unspecified)	18µM*	.	i	.	8.2µM*	i
COc1ccc(CN2C(=O)N(c3ccc(F)cc3)C(=O)C2CC(=O)Nc2ccccc2)cc1 (stereo unspecified)	13µM*	.	i	.	13µM*	i
CCOc1ccc(CCNC(=O)CSC(=S)N2CCCC2)cc1OCC	21µM*	7%	i	1%	?	i
Fc1ccc(NC(=S)N2CCOCC2)c(F)c1	0%	10%	i	4%	14%	i
CCc1ccc(NC(=O)c2sc(-n3nc(C)c(Cc4ccc(OC)cc4)c3C)nc2C)cc1	-11%	.	.	.	-14%	.
Cc1csc(NC(=O)CSc2nnc3c4ccccc4nc(C(C)(C)C)n23)n1	4.6µM*	6.3µM*	?	5µM*	5.8µM*	?
C=CCN(C(=O)c1csnn1)C(C(=O)NC1CCCC1)c1c(F)cccc1Cl (stereo unspecified)	4%	15%	i	11%	-13%	?
CCOC(=O)c1cccc(NC(=O)c2cccnc2)c1	?	29%	i	17%	?	i
COc1ccc(CC(=O)O/N=C(\N)c2ccncc2)cc1OC	-29%	2%	i	-6%	?	i
COc1ccccc1NC(=O)c1c(Nc2ccccc2C)sc(C(=O)Nc2cccc(Cl)c2)c1N	21µM*	?	?	?	?	?
CC(=O)c1c(C)[nH]c(C(=O)COc2cc(C)ccc2C(C)C)c1C	8.2µM*	?	i	-20%	4.6µM*	i
COc1cc(NC(=O)CSc2ncnc3sc4c(c23)CCCC4)c(C(=O)O)cc1OC	-3%	-2%	i	-3%	-7%	i
CN(C)CCCn1c2c3ccccc3ccc2c2oc(=O)c3ccccc3c21	2.6µM*	-26%	?	-1%	4.6µM*	?
O=C(Cc1ccccc1F)Nc1cc(S(=O)(=O)N2CCOCC2)ccc1N1CCOCC1	-17%	-5%	i	3%[9.24 µM]	11%	i
COCC(C)n1c(SCc2ccc(OC)c(F)c2)nc2ccccc2c1=O (stereo unspecified)	5.8µM*	-2%	i	-19%	4.1µM*	?
CC1(C)Cc2c(ccc3ccccc23)C2=C(C(=O)N3CCCC3)C(=O)C(=O)N21	8.2µM*	-16%	i	4%	8.2µM*	i
CC(C)(C)c1ccc(OCCCN2CCCC2)cc1	?	-21%	i	-12%	13µM*	i
CC(=O)c1nn(-c2ccccc2)cc1C(=O)c1cccc(Br)c1	-28%	-1%	i	-6%	-19%	i
CCN(C(=O)C(=O)c1c(C)[nH]c2ccccc12)c1ccccc1	?	.	i	.	?	i
CN(C(=O)c1ccc(NC(=O)Cc2ccc(NC(=O)C3CCN(C(=O)C4CC4)CC3)cc2)cc1)C1CCCC1	-26%	-4%	i	?	-20%	i
CCOc1ccc(-n2c(=O)c3c4c(sc3n(Cc3cccc(Cl)c3)c2=O)CCCC4)cc1	-17%	.	i	.	-6%	?
COc1cccc(N/C(SC)=C(/C#N)C(N)=O)c1	?	?	?	?	-17%	?
N#C/C(=C\C=C\c1ccccc1[N+](=O)[O-])C(=O)NCc1ccccc1	4.6µM*	?	16µM*	-24%	6.5µM*	?
O=C(c1ccc2c(=O)n3c(nc2c1)CCC3)N1CCCSC1=Nc1ccccc1	-8%	0%	i	3%	7%	i
CSc1cc(-c2ccco2)oc1C(=O)c1ccco1	4%	-2%	i	1%	-14%	i
SMILES	TDP1 cell CPT	HT1080 IDH1KD tx	KB-3-1 cytotox	HT1080-NT tox	TDP1 cell noCPT	KB-V1 MDR tox
CCOC(=O)N1CCc2c(sc(NCc3cc(OC)c(OC)cc3OC)c2C(=O)Nc2ccc(OCC)cc2)C1	?	.	i	.	?	i
CC(=O)c1ccc(CCCc2ccc(C(C)=O)cc2)cc1	?	-13%	?	-1%	?	i
Cc1cccc(N(C(=O)c2snc(C(N)=O)c2N)C(C)C(=O)NCC2CCCO2)c1 (stereo unspecified)	-2%	-3%	i	1%	-22%	?
CC1(C)CC(=O)C2=C(C1)c1c(ccc3ccccc13)NC2c1cc([N+](=O)[O-])cc([N+](=O)[O-])c1O (stereo unspecified)	?	?	i	-29%	?	i
Cc1ccccc1C(=O)Nc1ccc2nc3n(c(=O)c2c1)CCC3	-11%	13%	6.5µM*	12%	-19%	?
Cc1cc(C(=O)N2CCCC(C)(C(=O)NS(=O)(=O)C3CC3)C2)n(C(C)(C)C)n1 (stereo unspecified)	8.2µM*	?	i	23%	5.2µM*	i
COc1ccccc1NC(=O)CCNC(=O)C1CCN(S(=O)(=O)c2ccccc2)CC1	-10%	4%	i	6%	-23%	i
COc1cc(-c2nc(C(=O)NCC3CCCO3)cc3c2[nH]c2ccccc23)cc(OC)c1OC (stereo unspecified)	5.8µM*	?	i	?	7.3µM*	?
Cc1ccc(-c2nc3c(C)cccn3c2Nc2ccccc2C)s1	21µM*	.	i	.	?	i
COC(=O)C(Cc1ccccc1)NC(=O)c1ccc(NS(=O)(=O)c2ccc3[nH]c(=O)[nH]c3c2)cc1 (stereo unspecified)	-8%	5%	i	2%	11%	?
Cc1noc(C)c1COc1cccc(C(=O)NCCc2c[nH]c3ccccc23)c1	13µM*	?	i	?	21µM*	?
N#CC1=C(N)N(c2ccc(F)cc2)C2=C(C1c1ccc(O)cc1)S(=O)(=O)CC2 (stereo unspecified)	21µM*	5%	i	0%	?	i
COc1ccc(CNC(=O)C2Cc3c(-c4ccccc4Oc4ccccc4)ccnc3O2)cc1OC (stereo unspecified)	18µM*	-20%	?	?	21µM*	15µM*
Cn1c(=O)cc2c3c(c(N4CCCCC4)ccc31)C(=O)c1ccccc1-2	?	0%	i	-12%	10µM*	i
